Results reported in PubChem BioAssay (NCATS).
Several values for one entry are separate records, joined by “and”; a condition that tells them apart may be missing. Equal values may be shown once. Values without a mark were called inactive. Records with an inconclusive call do not appear. A call without a number means that no potency is given here. Activity calls are given as the source filed them. Unless noted, calls come from the whole dose curve; as a rule, active = well fitted curve in the direction sought with a large enough effect; inconclusive = small, poorly fitted or top-dose-only effect, or another doubt; inactive = no such curve, though single readings can be large; an effect the other way counts as inactive or inconclusive.

system: not listed separately; assay: Inducers of the Endoplasmic Reticulum Stress Response (ERSR) in human glioma: Validation (AID 504836); details: human glioma cells, ER stress response reporter; series mostly up to 38.3 µM
Method in brief: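 Stably transfected U87-MG glioma cells carrying a GRP78-based luciferase sensor; 16 h compound incubation. Luminescence end-point read 10 min after Bright-Glo addition at room temperature.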

**Q.** With `Cn1cnc([N+](=O)[O-])c1Sc1ncnc2nc[nH]c12` as the compound, how does the outcome read?
**A.** inactive

**Q.** Which outcome does the source give for `C[C@](N)(Cc1ccc(O)c(O)c1)C(=O)O` here?
**A.** inactive

**Q.** With `CCCNC(=O)NS(=O)(=O)c1ccc(Cl)cc1` as the compound, how does the outcome read?
**A.** inactive

**Q.** Which outcome does the source give for `NC[C@H](O)c1ccc(O)c(O)c1` here?
**A.** inactive

**Q.** For `CCC1(c2ccccc2)C(=O)NCNC1=O`, which outcome is on record?
**A.** inactive

**Q.** For `Cc1cn([C@H]2C[C@H](N=[N+]=[N-])[C@@H](CO)O2)c(=O)[nH]c1=O`, which outcome is on record?
**A.** inactive

**Q.** For `Cc1cn([C@H]2C=C[C@@H](CO)O2)c(=O)[nH]c1=O`, which outcome is on record?
**A.** inactive

**Q.** For `CC1(C)NC(=O)N(c2ccc([N+](=O)[O-])c(C(F)(F)F)c2)C1=O`, which outcome is on record?
**A.** inactive

**Q.** With `Cc1ccccc1C(OCCN(C)C)c1ccccc1` (stereo not drawn) as the compound, how does the outcome read?
**A.** inactive

**Q.** For `CCN(CC)C(=S)SSC(=S)N(CC)CC`, which outcome is on record?
**A.** inactive

**Q.** Which outcome does the source give for `CN(C)CCOC(C)(c1ccccc1)c1ccccn1` (stereo not drawn) here?
**A.** inactive

**Q.** For `CN(Cc1cnc2nc(N)nc(N)c2n1)c1ccc(C(=O)N[C@@H](CCC(=O)O)C(=O)O)cc1`, which outcome is on record?
**A.** inactive

**Q.** With `O=c1[nH]cc(F)c(=O)[nH]1` as the compound, how does the outcome read?
**A.** inactive

**Q.** For `CCCCNC(=O)NS(=O)(=O)c1ccc(C)cc1`, which outcome is on record?
**A.** inactive

**Q.** For `CC(C)OC(=O)C(C)(C)Oc1ccc(C(=O)c2ccc(Cl)cc2)cc1`, which outcome is on record?
**A.** inactive

**Q.** Which outcome does the source give for `Clc1ccc(C(c2ccccc2Cl)C(Cl)Cl)cc1` (stereo not drawn) here?
**A.** inactive

**Q.** For `COc1ccc(Cl)cc1C(=O)NCCc1ccc(S(=O)(=O)NC(=O)NC2CCCCC2)cc1`, which outcome is on record?
**A.** inactive

**Q.** For `CC1=C(/C=C/C(C)=C/C=C/C(C)=C/C(=O)Nc2ccc(O)cc2)C(C)(C)CCC1`, which outcome is on record?
**A.** inactive

target: Ubiquitin carboxyl-terminal hydrolase 1 (Homo sapiens) (UniProt O94782); assay: Inhibitors of USP1/UAF1: Pilot qHTS (AID 504865); details: purified USP1/UAF1, Ub-rhodamine cleavage fluorescence; series mostly up to 114 µM; note: nearly all actives have a fitted effect of over 35% in size; note: potency is the fitted concentration of half-maximal effect
Method in brief: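 USP1/UAF1 complex (1nM) preincubated with compound 15 min at room temperature, then Ub-Rho substrate (150nM final) added. Fluorescence read kinetically at 480/540 nm, 6 reads every 60 seconds. Buffer: 50mM HEPES pH 7.8, 0.5mM EDTA, 0.1 mg/ml BSA, 1mM TCEP, 0.01% Tween-20.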

Ubiquitin carboxyl-terminal hydrolase 1 (Homo sapiens), sequence (O94782 whole entry, looked up): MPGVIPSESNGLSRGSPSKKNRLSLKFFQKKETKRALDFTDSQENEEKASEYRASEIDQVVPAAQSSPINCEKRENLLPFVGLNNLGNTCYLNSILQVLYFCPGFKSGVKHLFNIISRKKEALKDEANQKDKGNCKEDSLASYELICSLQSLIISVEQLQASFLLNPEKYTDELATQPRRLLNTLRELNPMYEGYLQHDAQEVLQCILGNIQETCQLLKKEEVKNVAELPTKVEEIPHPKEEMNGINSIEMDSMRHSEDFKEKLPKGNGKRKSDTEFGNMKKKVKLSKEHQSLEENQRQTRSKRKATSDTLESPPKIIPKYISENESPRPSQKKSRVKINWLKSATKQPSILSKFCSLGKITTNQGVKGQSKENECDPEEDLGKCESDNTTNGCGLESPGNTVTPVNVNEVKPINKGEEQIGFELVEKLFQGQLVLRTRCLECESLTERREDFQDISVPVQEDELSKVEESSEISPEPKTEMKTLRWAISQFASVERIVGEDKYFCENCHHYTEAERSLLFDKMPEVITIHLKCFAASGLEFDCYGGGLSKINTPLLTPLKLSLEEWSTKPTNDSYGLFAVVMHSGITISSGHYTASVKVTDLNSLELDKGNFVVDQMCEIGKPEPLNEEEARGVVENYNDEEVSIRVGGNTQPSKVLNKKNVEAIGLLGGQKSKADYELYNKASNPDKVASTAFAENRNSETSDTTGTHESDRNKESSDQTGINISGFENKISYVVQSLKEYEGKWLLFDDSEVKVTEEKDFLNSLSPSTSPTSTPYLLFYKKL

**Q.** Which Potency does the source give for `NCCc1cc(O)c(O)cc1O` here?
**A.** 50.1 µM (active)

**Q.** Which Potency does the source give for `CC(C)(N)Cc1ccc(Cl)cc1` here?
**A.** inactive

**Q.** With `Cn1c(CCCC(=O)O)nc2cc(N(CCCl)CCCl)ccc21` as the compound, how does the Potency read?
**A.** inactive

**Q.** With `O=C(O)c1ccc2[nH]cc(CCCCN3CC=C(c4ccccc4)CC3)c2c1` as the compound, how does the Potency read?
**A.** inactive

**Q.** With `CCC(C(N)=O)N1CCCC1=O` (stereo not drawn) as the compound, how does the Potency read?
**A.** inactive

**Q.** For `CC(=O)Nc1cc([As](=O)(O)O)ccc1O`, which Potency is on record?
**A.** inactive

**Q.** Which Potency does the source give for `CCN(CC)CCOC(=O)C(O)(c1ccccc1)c1ccccc1` here?
**A.** inactive

**Q.** For `CC1NCCOC1c1ccccc1` (stereo not drawn), which Potency is on record?
**A.** inactive

**Q.** With `CCN(CC)CCN1C(=O)CN=C(c2ccccc2F)c2cc(Cl)ccc21` as the compound, how does the Potency read?
**A.** inactive

**Q.** Which Potency does the source give for `CCN(C(C)=O)c1cccc(-c2ccnc3c(C#N)cnn23)c1` here?
**A.** inactive

**Q.** Which Potency does the source give for `CC(C)(C)NCC(O)c1cc(Cl)c(N)c(Cl)c1` (stereo not drawn) here?
**A.** inactive

**Q.** Which Potency does the source give for `CN(C)CCc1ccc(O)cc1` here?
**A.** inactive

**Q.** Which Potency does the source give for `CC[N+]1(C)CCCC(OC(=O)C(O)(c2ccccc2)c2ccccc2)C1` (stereo not drawn) here?
**A.** inactive

**Q.** For `O=P1(NCCCl)OCCCN1CCCl` (stereo not drawn), which Potency is on record?
**A.** inactive

**Q.** With `CC1OC(C)OC(C)O1` (stereo not drawn) as the compound, how does the Potency read?
**A.** inactive

**Q.** Which Potency does the source give for `C#CCOC(C(=O)OCCN(C)C)(c1ccccc1)c1ccccc1` here?
**A.** inactive

**Q.** Which Potency does the source give for `O=[N+]([O-])c1cc([As](=O)(O)O)ccc1O` here?
**A.** inactive

**Q.** Which Potency does the source give for `CC(C)NCC(O)c1ccccc1Cl` (stereo not drawn) here?
**A.** inactive

**Q.** Which Potency does the source give for `CC(C)CC(N(C)C)C1(c2ccc(Cl)cc2)CCC1` (stereo not drawn) here?
**A.** inactive

**Q.** With `Cc1ccc(-c2nc3ccc(C)cn3c2CC(=O)N(C)C)cc1` as the compound, how does the Potency read?
**A.** inactive

target: Bile acid receptor (Homo sapiens) (UniProt Q96RI1); assay: qHTS assay for small molecule agonists of farnesoid X receptor signaling (AID 588527; calls by dose curve); details: HEK293T FXR-UAS-bla, beta-lactamase ratio, 16 h; hits give high values
Method in brief: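 FXR-UAS-bla HEK293T, 10% dialyzed FBS; cpds up to 92 uM titration, 16 h 37 C; CCF4 dye 2 h RT; fluorescence. Normalized to chenodeoxycholic acid 100 uM (100%) and DMSO (0%); Hill fit gives EC50, efficacy.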

Bile acid receptor (Homo sapiens), sequence (Q96RI1 whole entry, looked up): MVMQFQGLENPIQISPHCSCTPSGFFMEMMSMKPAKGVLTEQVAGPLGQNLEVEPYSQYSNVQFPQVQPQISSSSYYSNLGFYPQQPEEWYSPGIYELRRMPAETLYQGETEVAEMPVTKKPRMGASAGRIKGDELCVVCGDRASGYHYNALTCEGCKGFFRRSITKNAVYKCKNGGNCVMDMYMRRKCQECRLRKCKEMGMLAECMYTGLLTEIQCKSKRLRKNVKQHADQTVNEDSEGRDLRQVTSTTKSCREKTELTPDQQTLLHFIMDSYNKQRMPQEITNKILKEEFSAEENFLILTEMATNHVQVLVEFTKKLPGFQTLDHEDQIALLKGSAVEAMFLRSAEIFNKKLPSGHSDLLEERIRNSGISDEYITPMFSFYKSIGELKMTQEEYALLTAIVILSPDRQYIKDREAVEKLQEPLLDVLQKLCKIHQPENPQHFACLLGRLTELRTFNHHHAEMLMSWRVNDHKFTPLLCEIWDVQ

**Q.** Which activation does the source give for `CCC1(c2ccccc2)C(=O)NCNC1=O` here?
**A.** -0.167% and -0.256%

**Q.** With `Cc1cn([C@H]2C[C@H](N=[N+]=[N-])[C@@H](CO)O2)c(=O)[nH]c1=O` as the compound, how does the activation read?
**A.** -3.84%

**Q.** Which activation does the source give for `Cc1cn([C@H]2C=C[C@@H](CO)O2)c(=O)[nH]c1=O` here?
**A.** -2.48% and 1.31% and -0.393%

**Q.** Which activation does the source give for `CC1(C)NC(=O)N(c2ccc([N+](=O)[O-])c(C(F)(F)F)c2)C1=O` here?
**A.** 0.399%

**Q.** With `Cc1ccccc1C(OCCN(C)C)c1ccccc1` (stereo not drawn) as the compound, how does the activation read?
**A.** -1.23%

**Q.** With `CN(C)CCOC(C)(c1ccccc1)c1ccccn1` (stereo not drawn) as the compound, how does the activation read?
**A.** -1.68%

**Q.** Which activation does the source give for `CN(Cc1cnc2nc(N)nc(N)c2n1)c1ccc(C(=O)N[C@@H](CCC(=O)O)C(=O)O)cc1` here?
**A.** -5.02%

**Q.** With `O=c1[nH]cc(F)c(=O)[nH]1` as the compound, how does the activation read?
**A.** -1.24%

**Q.** For `CCCCNC(=O)NS(=O)(=O)c1ccc(C)cc1`, which activation is on record?
**A.** 0.0302% and 2.67%

**Q.** For `CC(C)OC(=O)C(C)(C)Oc1ccc(C(=O)c2ccc(Cl)cc2)cc1`, which activation is on record?
**A.** 2.77%

**Q.** For `Clc1ccc(C(c2ccccc2Cl)C(Cl)Cl)cc1` (stereo not drawn), which activation is on record?
**A.** 3.36%

**Q.** For `COc1ccc(Cl)cc1C(=O)NCCc1ccc(S(=O)(=O)NC(=O)NC2CCCCC2)cc1`, which activation is on record?
**A.** 0.916%

**Q.** For `CC1=C(/C=C/C(C)=C/C=C/C(C)=C/C(=O)Nc2ccc(O)cc2)C(C)(C)CCC1`, which activation is on record?
**A.** -5.41%

target: Peroxisome proliferator-activated receptor delta (Homo sapiens) (UniProt Q03181); assay: qHTS assay for small molecule agonists of peroxisome proliferator-activated receptor delta signaling (AID 588534; calls by dose curve); details: HEK293T PPARdelta-UAS-bla, beta-lactamase ratio, 18 h; series mostly up to 76.7 µM
Method in brief: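 Agonist-mode qHTS; reporter cells, 5 hrs 37 C pre-incubation; compound titration, 18 hrs 37 C; CCF4 dye, 2 hrs RT; fluorescence read. EC50/efficacy via Hill fit.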

Peroxisome proliferator-activated receptor delta (Homo sapiens), sequence (Q03181 whole entry, looked up): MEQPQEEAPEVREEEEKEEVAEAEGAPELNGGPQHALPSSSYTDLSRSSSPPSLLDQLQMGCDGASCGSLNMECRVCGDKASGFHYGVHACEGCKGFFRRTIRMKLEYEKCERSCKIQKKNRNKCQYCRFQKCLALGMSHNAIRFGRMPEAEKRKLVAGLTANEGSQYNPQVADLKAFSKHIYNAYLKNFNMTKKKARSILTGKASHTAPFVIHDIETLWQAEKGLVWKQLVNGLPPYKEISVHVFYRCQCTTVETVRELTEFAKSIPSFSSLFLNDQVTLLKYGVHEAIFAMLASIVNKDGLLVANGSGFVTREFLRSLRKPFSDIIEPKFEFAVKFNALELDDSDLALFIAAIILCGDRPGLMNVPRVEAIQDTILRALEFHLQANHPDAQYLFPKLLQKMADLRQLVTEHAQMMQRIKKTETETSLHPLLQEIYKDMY

**Q.** Which outcome does the source give for `Cn1cnc([N+](=O)[O-])c1Sc1ncnc2nc[nH]c12` here?
**A.** inactive

**Q.** Which outcome does the source give for `C[C@](N)(Cc1ccc(O)c(O)c1)C(=O)O` here?
**A.** inactive

**Q.** Which outcome does the source give for `CCCNC(=O)NS(=O)(=O)c1ccc(Cl)cc1` here?
**A.** inactive

**Q.** With `NC[C@H](O)c1ccc(O)c(O)c1` as the compound, how does the outcome read?
**A.** inactive

**Q.** For `Cc1ccccc1C(OCCN(C)C)c1ccccc1` (stereo not drawn), which outcome is on record?
**A.** inactive

**Q.** Which outcome does the source give for `CCN(CC)C(=S)SSC(=S)N(CC)CC` here?
**A.** inactive

**Q.** With `O=c1[nH]cc(F)c(=O)[nH]1` as the compound, how does the outcome read?
**A.** inactive
